Records with an inconclusive call do not appear. Where a call stands in place of a potency, no number is given. Active and inactive are the calls of the source. How the calls were made is not given here.
test: qHTS assay to identify small molecule antagonists of the estrogen related receptor signaling pathway with the pleiotropic PPARgamma coactivator (PGC) from Tox21 10K library (AID 1224841); settings: PGC/ERR reporter cell line, ONE-Glo luciferase, 18 h; series mostly up to 92.4 µM; further: actives are mostly falling curves and most rising ones were filed inactive; nearly all actives have a fitted effect of over 50% in size
Excerpt: U.S. Tox21 Program National Center for Advancing Translational Sciences [NCATS] NIH Chemical Genomics Center [NCGC] U.S. Environmental Protection Agency [EPA] National Institutes of Environmental Health Sciences [NIEHS] National Toxicology Program [NTP] U.S. Food and Drug Administration [FDA] Tox21 Assay Overview: Estrogen related receptors (ERRs), the first orphan nuclear receptors discovered, play an important role in the control of cellular energy metabolism. ERRs are required for high-energy production in response to the environmental challenges. The pleiotropic PPARgamma coactivator (PGC) is a major partner of ERR and a key regulator in energy homeostasis. Together they have been implicated in the etiology of metabolic disorders such as Type 2 diabetes and metabolic syndrome. ERR-alpha was also identified as an adverse marker for breast cancer progression; ERR-alpha-positive tumors have a poor prognosis. To screen and to identify environmental compounds that perturb the ERR and PGC/ERR signaling pathways could provide valuable information for potential therapeutic or preventive measures in the treatment of metabolic disease. For identifying PGC/ERR antagonists, PGC/ERR cell line (provided by NTP) has been used to screen Tox21 10K library.
Tox21 Assay Protocol Summary: The PGC/ERR cells were dispensed at 2,000 cells/5 ul/well in 1536-well white plates using a Multidrop dispenser. After the assay plates were incubated at a 37 C/5% CO2 incubator for 6 hours, 23 nL of compounds dissolved in DMSO, positive and negative controls or DMSO only was transferred to the assay plate by a pin tool. The plates were incubated at 37 C for 18 hours. 4 ul/well of One-Glo reagent was added into the assay plates using a Flying Reagent Dispenser. After 30-minute incubation at room temperature, the luminescence intensity in the plates was measured using a ViewLux plate reader.
Potency means the concentration at half of the fitted maximal effect.

SMILES | Potency
CC(=O)Nc1ccc(C)cc1C | inactive
CN1CCCC(n2nc(Cc3ccc(Cl)cc3)c3ccccc3c2=O)CC1 (stereo not given) | inactive
CCCCCC[C@@H](O)C/C=C\CCCCCCCC(=O)O | inactive
CN1CCCN=C1COC(=O)C(O)(c1ccccc1)C1CCCCC1 (stereo not given) | inactive
C=C(C)[C@@H]1CCC2=CCC[C@@H](C)[C@]2(C)C1 | inactive
CC(C)=CCC/C(C)=C/CC/C(C)=C/CCC(=O)OC/C=C(\C)CCC=C(C)C | inactive
Cc1cc(O)ccc1O | inactive
COc1ncnc(NS(=O)(=O)c2ccc(N)cc2)c1OC | inactive
C=C1C[C@@]23CC[C@H]4[C@@](C)(CCC[C@@]4(C)C(=O)O[C@@H]4O[C@H](CO)[C@@H](O)[C@H](O)[C@H]4O)[C@@H]2CC[C@]1(O[C@@H]1O[C@H](CO)[C@@H](O)[C@H](O[C@@H]2O[C@H](CO)[C@@H](O)[C@H](O)[C@H]2O)[C@H]1O[C@@H]1O[C@H](CO)[C@@H](O)[C@H](O)[C@H]1O)C3 | inactive
CC(C)=CCC/C(C)=C/CC/C(C)=C/C(=O)OCC(=O)[C@@]1(O)CC[C@H]2[C@@H]3CCC4=CC(=O)C=C[C@]4(C)[C@H]3[C@@H](O)C[C@@]21C | 16.8 µM (active)
C=C1c2cccc(O)c2C(O)=C2C(=O)[C@]3(O)C(O)=C(C(N)=O)C(=O)[C@@H](N(C)C)[C@@H]3[C@@H](O)[C@H]12 | inactive
Cc1ccc(OC(=O)c2ccccc2O)cc1 | inactive
C=Cc1ccc(S(=O)(=O)O)cc1 | inactive
N#[N+]c1ccc2c(S(=O)(=O)[O-])cccc2c1O | inactive
CC(O)c1ccccc1 (stereo not given) | inactive
CC1(C)[C@@H](OC(=O)CCC(=O)O)CC[C@]2(C)[C@H]3C(=O)C=C4[C@@H]5C[C@@](C)(C(=O)O)CC[C@]5(C)CC[C@@]4(C)[C@]3(C)CC[C@@H]12 | inactive
CC[N+](CC)(CCNC(=O)C(=O)NCC[N+](CC)(CC)Cc1ccccc1Cl)Cc1ccccc1Cl | inactive
C[C@@H]1CC(=O)NN=C1c1ccc(NN=C(C#N)C#N)cc1 | 4.73 µM (active)
O=C(O)CCc1nc(-c2ccccc2)c(-c2ccccc2)o1 | inactive
OCCN1CCN(CCCN2c3ccccc3Sc3ccc(Cl)cc32)CC1 | inactive

SMILES | Potency
CS(=O)(=O)c1ccc(-c2cn3ccccc3n2)cc1 | inactive
CN1C(=O)c2ccccc2C1=O | inactive
CCCCCCCCC(CCCCCC)C(=O)O (stereo not given) | inactive
N#CCc1ccc(Cl)cc1Cl | inactive
Cc1cccc(O)c1N | inactive
O=C(O)c1ccc(OCCCOc2ccc(C(=O)O)cc2)cc1 | inactive
CCCCCCCCCI | inactive
CC(CCC(=O)O)C(=O)O (stereo not given) | inactive
Oc1cccc(O)c1O | inactive
Clc1ccc(Nc2nnc(Cc3ccncc3)c3ccccc23)cc1 | 13.3 µM (active)
C=COCC(C)C | inactive
CN(C(=O)CN(CCO)CC(=O)N(C)C(C)(C)Cc1ccccc1)C(C)(C)Cc1ccccc1 | inactive
C(=C\c1ccccc1)/c1ccccc1 | inactive
CCCCC(CC)CN (stereo not given) | inactive
Oc1c(I)cc(I)c2cccnc12 | inactive
CC(=O)[C@H]1[C@H](C#N)C[C@H]2[C@@H]3CC=C4C[C@@H](O)CC[C@]4(C)[C@H]3CC[C@@]21C | inactive
NC1[C@H]2CN(c3nc4c(cc3F)c(=O)c(C(=O)O)cn4-c3ccc(F)cc3F)C[C@@H]12 (stereo not given in full) | inactive
CC/C=C1/OC(=O)c2ccccc21 | inactive
O=C(CCc1ccc(O)cc1)c1c(O)cc(O)cc1O | inactive
C[C@@H](O[C@H]1OCCN(Cc2n[nH]c(=O)[nH]2)[C@H]1c1ccc(F)cc1)c1cc(C(F)(F)F)cc(C(F)(F)F)c1 | 29.8 µM (active)

— PubChem BioAssay (Tox21)
